Measurements as given in PubChem BioAssay (NCATS).
“And” between values parts separate entries of the source, which are not always exact repeats. Equal entries are not always repeated. Results filed as inconclusive are left out. The source made the active and inactive calls. Unless noted, calls follow the shape of the dose curve; as a rule, active = well fitted curve in the direction sought with a large enough effect; inconclusive = small, poorly fitted or top-dose-only effect, or another doubt; inactive = no such curve, though single readings can be large; an effect the other way counts as inactive or inconclusive.

How the values were obtained:
[1] = Drug repurposing screens with cells derived from glioblastoma tumor samples (AID 1345199); conditions: GBM patient neurospheres viability, ATP luminescence, 48 h; Potency: tumour line A unless noted; series mostly up to 45.9 µM; also: nearly all actives have a fitted effect of over 40% in size; also: potency is read from the fitted curve at half-maximal effect
Procedure, shortened: (§1)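 Four patient lines of CD133+ GBM neurospheres were screened at several concentrations; hits were retested in those lines plus three slower-growing GBM lines, using 48-hour treatment and ATP-based viability.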

astro = control astrocytes; assay: as above; conditions: viability, ATP luminescence, 48 h; series mostly up to 45.9 µM
Procedure, shortened: as §1

CASKI = assay: Primary qHTS to identify gynecologic anti-cancer compounds using libraries of approved drugs and bioactive compounds (AID 1345084); conditions: Gynecologic cancer cell panel viability, ATPlite luminescence, 48 h; series mostly up to 57.5 µM; also: nearly all actives have a fitted effect of over 55% in size; also: potency is read from the fitted curve at half-maximal effect
Procedure, shortened: (§2)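 Cells, 1,000 per well, were allowed to settle for 16 h at 37 C before compound addition. Five concentrations were tested for 48 h, and viability was read by ATPlite luminescence after 15 min at room temperature.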

HeLa = assay: as above; conditions: Gynecologic cancer cell panel viability, ATPlite luminescence, 48 h; series mostly up to 57.5 µM
Procedure, shortened: as §2

Hek293T = assay: as above; conditions: Gynecologic cancer cell panel viability, ATPlite luminescence, 48 h, control line for the selectivity index; series mostly up to 57.5 µM
Procedure, shortened: as §2

JEG-3 = assay: as above; conditions: Gynecologic cancer cell panel viability, ATPlite luminescence, 48 h; series mostly up to 57.5 µM
Procedure, shortened: as §2

PA-1 = assay: as above; conditions: Gynecologic cancer cell panel viability, ATPlite luminescence, 48 h; series mostly up to 57.5 µM
Procedure, shortened: as §2

Tov-21-G = assay: as above; conditions: Gynecologic cancer cell panel viability, ATPlite luminescence, 48 h; series mostly up to 57.5 µM
Procedure, shortened: as §2

Tov112D = assay: as above; conditions: Gynecologic cancer cell panel viability, ATPlite luminescence, 48 h; series mostly up to 57.5 µM
Procedure, shortened: as §2

[2] = biological target: Nuclear receptor subfamily 1 group I member 2 (Rattus norvegicus) (UniProt Q9R1A7); assay: qHTS assay for small molecule activators of the rat pregnane X receptor (rPXR) signaling pathway (AID 651751; call rule not given here; also: 0% is about no effect); conditions: rPXR reporter cells, luciferase (One-Glo), 24 h
Chain of Nuclear receptor subfamily 1 group I member 2 (Rattus norvegicus) (Q9R1A7 whole entry, looked up): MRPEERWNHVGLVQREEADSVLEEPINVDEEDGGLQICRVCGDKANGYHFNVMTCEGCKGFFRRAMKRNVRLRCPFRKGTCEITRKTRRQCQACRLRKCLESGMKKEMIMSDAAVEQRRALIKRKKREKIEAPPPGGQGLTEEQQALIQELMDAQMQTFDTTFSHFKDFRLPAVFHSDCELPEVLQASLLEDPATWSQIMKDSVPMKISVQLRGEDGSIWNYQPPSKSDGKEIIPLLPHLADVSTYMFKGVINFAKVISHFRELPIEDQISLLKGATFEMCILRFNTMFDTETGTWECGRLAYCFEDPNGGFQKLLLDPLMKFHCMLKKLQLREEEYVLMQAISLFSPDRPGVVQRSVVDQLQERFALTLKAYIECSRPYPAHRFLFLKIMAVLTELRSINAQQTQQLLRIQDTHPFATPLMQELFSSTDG

OV90 = assay: Primary qHTS to identify gynecologic anti-cancer compounds using libraries of approved drugs and bioactive compounds (AID 1345084); conditions: Gynecologic cancer cell panel viability, ATPlite luminescence, 48 h; series mostly up to 57.5 µM; also: nearly all actives have a fitted effect of over 55% in size; also: potency is read from the fitted curve at half-maximal effect
Procedure, shortened: as §2

SKOV3 = assay: as above; conditions: Gynecologic cancer cell panel viability, ATPlite luminescence, 48 h; series mostly up to 57.5 µM
Procedure, shortened: as §2

[3] = qHTS assay to identify inhibitors of the type 1 interferon - major histocompatibility complex class I in skeletal muscle: Counter screen cell viability and HiBit confirmation (AID 1347412); conditions: iHSKM muscle cells + IFN-b, HiBiT or CellTiter-Glo, 24 h; for activity change, negative = inhibition: at 45.9 µM (top of the series); also: potency is read from the fitted curve at half-maximal effect; as to activity change, negative = inhibition: % is scaled to controls: 0 for no effect and ±100 for the full control effect; as to all read-outs here: nearly all actives have a fitted effect of over 60% in size
Procedure, shortened: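 Myoblasts (C25cl48, HLA-B HiBiT) seeded in medium without dexamethasone, IFN-b 4 ng/ml added except unstimulated columns; 1 hr later compounds pinned (12-pt 1:3, top 46 uM final). Incubated 24 hrs, lysed 10 min, luminescence measured.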

Es-2 = assay: Primary qHTS to identify gynecologic anti-cancer compounds using libraries of approved drugs and bioactive compounds (AID 1345084); conditions: Gynecologic cancer cell panel viability, ATPlite luminescence, 48 h; series mostly up to 57.5 µM; also: nearly all actives have a fitted effect of over 55% in size; also: potency is read from the fitted curve at half-maximal effect
Procedure, shortened: as §2

[4] = qHTS assay for small molecule activators of the human pregnane X receptor (PXR) signaling pathway (AID 720659; call rule not given here; also: 0% is about no effect)

CCCN1CCC[C@H](c2cccc(O)c2)C1
inactive: Potency [1] | Potency (astro)

CCCCCCCCCC(CC)c1ccc(S(=O)(=O)O)cc1 (stereo not drawn)
inactive: Potency (CASKI) | Potency (HeLa) | Potency (Hek293T) | Potency (JEG-3) | Potency (PA-1) | Potency (Tov-21-G) | Potency (Tov112D) | Potency [1] | max response [2] 0.683% and -5.48%

CCNC(=O)C[C@@H]1N=C(c2ccc(Cl)cc2)c2cc(OC)ccc2-n2c(C)nnc21
active: Potency (PA-1) 0.891 µM
inactive: Potency (CASKI) | Potency (Tov112D)

S=C(SSC(=S)N1CCCCC1)N1CCCCC1
inactive: Potency (CASKI) | Potency (HeLa) | Potency [1] | Potency (astro)
active: Potency (Hek293T) 17.8 µM | Potency (OV90) 10 µM | Potency (SKOV3) 3.98 µM | Potency (Tov112D) 14.1 µM

CN[C@@H]1C[C@@H](c2ccc(Cl)c(Cl)c2)c2ccccc21
inactive: activity change, negative = inhibition ([3]; HiBiT) -7.12% | activity change, negative = inhibition ([3]; Viability) -20.4%

CCN1CCN(C(=O)Cc2ccc(Nc3ncc(F)c(Nc4ccc(C(=O)Nc5ccccc5Cl)cc4)n3)cc2)CC1
inactive: Potency (CASKI) | Potency (JEG-3) | Potency (OV90)
active: Potency (HeLa) 8.91 µM | Potency (Hek293T) 25.1 µM | Potency (PA-1) 25.1 µM | Potency (SKOV3) 15.8 µM | Potency (Tov-21-G) 28.2 µM | Potency (Tov112D) 2.51 µM | Potency ([3]; HiBiT) 14 µM

O=[N+]([O-])c1c2ccccc2cc2ccccc12
inactive: Potency (CASKI) | Potency (Es-2) | Potency (Hek293T) | Potency (JEG-3) | Potency (OV90) | Potency (PA-1) | Potency (Tov-21-G) | Potency (Tov112D) | Potency (astro)

CCCN(CCC)c1c([N+](=O)[O-])cc(S(N)(=O)=O)cc1[N+](=O)[O-]
inactive: Potency (JEG-3)

C[N+](C)(C)CC(=O)O
inactive: Potency [1]

CC1(N2CCC(n3c([C@@H]4CCCNC4)nc4ccccc43)CC2)CCCCCCC1
active: Potency (Es-2) 22.4 µM | Potency (JEG-3) 11.2 µM | Potency (OV90) 12.6 µM | Potency (PA-1) 15.8 µM | Potency (Tov112D) 22.4 µM

C[C@]12N[C@H](Cc3ccccc31)c1ccccc12
inactive: Potency [1] | Potency (astro)

CC(C)NC(C)Cc1ccc(I)cc1 (stereo not drawn)
inactive: Potency (astro)

Nc1ccc([N+](=O)[O-])cc1
inactive: Potency (CASKI) | Potency (HeLa) | Potency (Hek293T) | Potency (JEG-3) | Potency (OV90) | Potency (PA-1) | Potency (Tov-21-G) | Potency (Tov112D) | Potency (astro) | max response [2] -0.553% | outcome [4]

C/C=C(/C)C(=O)O[C@H]1C(C)=C2[C@H]([C@@H]1OC(=O)CCCCCCC)[C@@](C)(OC(C)=O)C[C@H](OC(=O)CCC)[C@@]1(O)[C@H]2OC(=O)[C@@]1(C)O
active: Potency (Es-2) 0.316 µM | Potency (HeLa) 0.447 µM | Potency (JEG-3) 0.447 µM | Potency (PA-1) 0.158 µM | Potency (Tov112D) 0.501 µM | Potency ([3]; HiBiT) 0.0079 µM

COc1ccc(C(c2ccc(OC)cc2)C(Cl)(Cl)Cl)cc1
inactive: Potency (Es-2) | Potency (Hek293T) | Potency (JEG-3) | Potency (PA-1) | Potency (Tov-21-G) | Potency (Tov112D)

NC(=O)CN1CC(O)CC1=O (stereo not drawn)
inactive: Potency [1]

CN(C)NC(=O)CCC(=O)O
inactive: max response [2] -0.418% and -0.734%

CCCCCCCCCCCCCCCC[N+](C)(C)C
inactive: outcome [4]
active: Potency (CASKI) 20 µM | Potency (SKOV3) 28.2 µM | Potency (Tov-21-G) 7.94 µM | Potency (astro) 11.2 µM
